# FBW7 activator: human FBW7 E3 ligase activation, primary screen; normalized activity (activation), % at 26.1 µM; 0.13% of 650,000 active; AlphaScreen FBW7–phospho-cyclin E peptide binding, activator screen; in the data active = normalized activity above about 1.9%;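 also: purified mutant Fbw7 with reduced substrate affinity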
# GPR151 activ: human GPR151 activation. 1% of 650,000 active. activation, % at 11.2 µM. PathHunter beta-arrestin GPR151 cells, luminescence. Q8TDV0. AID 1508602; in the data active = activation above about 4.9%;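 also: 0% = median of compound wells and 100% = cells with positive control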
# Target sequence (Q8TDV0 whole entry, looked up): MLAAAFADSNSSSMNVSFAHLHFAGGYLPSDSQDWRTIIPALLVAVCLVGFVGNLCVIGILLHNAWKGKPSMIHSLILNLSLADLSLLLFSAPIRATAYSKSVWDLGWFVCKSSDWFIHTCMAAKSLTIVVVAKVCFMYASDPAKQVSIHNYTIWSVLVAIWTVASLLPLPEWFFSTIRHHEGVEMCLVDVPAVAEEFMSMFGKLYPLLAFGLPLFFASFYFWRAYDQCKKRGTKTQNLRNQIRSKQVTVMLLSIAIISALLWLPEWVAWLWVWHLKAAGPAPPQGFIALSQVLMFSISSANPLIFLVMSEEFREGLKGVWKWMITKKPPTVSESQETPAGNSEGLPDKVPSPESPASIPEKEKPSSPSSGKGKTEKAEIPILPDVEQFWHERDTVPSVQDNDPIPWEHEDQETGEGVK
# TEAD-YAP block: TEAD-YAP interaction inhibition; 1.4% of 640,000 active; HEK-TIYL cells, TEAD-Gal4/YAP UAS-luciferase luminescence; inhibition, % at 9.12 µM; AID 1259422; in the data active = inhibition above about 32%;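 also: 0% = median of test compound wells and 100% = reference inhibitor wells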
# MITF primary: inhibitors of human MITF | O75030 | AlphaScreen MITF homodimerization, bead proximity signal | inhibition, % at 2.6 µM | 0.91% of 650,000 active; in the data active = inhibition above about 50%;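 also: 0% = vehicle wells with protein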
# * marks the source's active call; other numbers are inactive results. Hits are enriched below; roughly 3.4% of the tested compounds scored in any of these assays.
SMILES,FBW7 activator,GPR151 activ,TEAD-YAP block,MITF primary
OCCNc1nc(-c2ccc(N3CCOCC3)nc2)nc2c1ncn2-c1ccsc1,0,0,34*,-2
O=C(NCCOc1ccccc1)c1ccc2nc(NC3CCN(Cc4ccccc4)CC3)sc2c1,0,-1,-66,-2
N#CC1=C(N)Oc2cc3ccccc3cc2C1c1ccc(F)cc1 (centres undefined),0,3,47*,-7
COc1cc(Nc2nccn3c(-c4ccc(Cl)cc4)cnc23)cc(OC)c1OC,1,-1,17,15
Cc1c(NC(=O)c2cc(-c3cccc(Br)c3)nc3ccccc23)c(=O)n(-c2ccccc2)n1C,1,0,10,1
CN=c1scc(-c2cccs2)n1/N=C/c1ccc[nH]1,0,-1,87*,17
Cc1ccc2c(c1)-c1c(ssc1=S)C(C)(C)N2C(=O)c1ccncc1,-1,-2,55*,27
COC(=O)c1ccc(NS(=O)(=O)c2ccc(N3C(=O)c4ccccc4C3=O)cc2)cc1,0,1,-6,-1
O=C(NCCc1ccc(O)cc1)c1cccc(Nc2ccc(N3CCOCC3)cc2)n1,0,0,57*,2
COCCNCCOc1ccc(C)cc1Cl,0,1,-2,34
Cc1c(C)c2ccc(OCC(=O)OC(C)(C)C)cc2oc1=O,0,-1,-22,-8
O=C1Nc2ccccc2/C1=C\c1nc2ccccc2c(=O)n1-c1cccc([N+](=O)[O-])c1,0,3,41*,20
CCN1/C(=C/C=C/c2cc[n+](CC)c3ccccc23)C=Cc2ccccc21,0,0,9,5
CCCSc1nnc2c(n1)OC(c1c(Cl)cccc1Cl)Nc1ccccc1-2 (centres undefined),0,1,-26,0
CCOC(=O)N1CCc2c(sc(NC(=O)/C=C/c3ccccc3)c2C(N)=O)C1,0,-2,40*,7
COc1ccc(C(=O)Nc2ccc(NC(=O)c3ccccn3)cn2)cc1,0,1,0,-6
FC(F)(F)c1cccc(CNc2ncnc3nc(Nc4nccc5ccccc45)[nH]c23)c1,0,-1,-7,16
Cc1ccc(C(=O)/C(=C\c2cccs2)c2nc3ccccc3o2)cc1,0,1,73*,-4
S=c1[nH]ncn1/N=C/c1ccc(N2CCOCC2)cc1,1,-2,73*,16
COC(=O)C1=CN(CCOC23CC4CC(CC(C4)C2)C3)C=C(C(=O)OC)C1c1ccc(F)cc1,1,1,-6,-9
CCOc1ccc(CCNC(=O)c2cc([N+](=O)[O-])ccc2Cl)cc1OCC,1,0,39*,16
CCOC(=O)c1c2c(n(C)c1CNC(C)C)C(=O)C(=O)c1ccc(Br)cc1-2,0,-1,13,6
CC(=O)c1cccc(-c2nc(NCCN3CCOCC3)c3ncn(-c4ccsc4)c3n2)c1,0,3,59*,10
C/C=C(\C)CN1C[C@@H](NC(=O)c2sccc2C)C[C@H]1C(=O)OC,0,0,11,12
COc1cc(/C=N/Nc2ccccc2[N+](=O)[O-])cc(Br)c1O,0,-5,-54,9
SMILES,FBW7 activator,GPR151 activ,TEAD-YAP block,MITF primary
CC(CO)Nc1c2ccccc2nc2ccccc12 (centres undefined),0,-1,38*,-5
CC(=O)N(/C=C1\Sc2ccccc2C1=O)c1ccc(I)cc1,0,0,-11,-8
CS(=O)(=O)c1ccc(C(=O)OCc2cccc(C(F)(F)F)c2)cc1[N+](=O)[O-],0,3,52*,10
Cc1ccc2nc(-c3ccc(O)c(O)c3)cn2c1,0,-7,54*,0
CC(=O)NC(c1ccccc1F)c1ccc2cccnc2c1O (centres undefined),0,-2,84*,-11
O=C(NC1CCCCCCC1)c1cc(F)c(F)cc1Cl,0,-1,-52,0
CC(=O)N1/C(=C/c2ccc(N(C)C)cc2)C(=O)c2ccccc21,0,-1,46*,43
COc1cc(/C=C(/C#N)C(=O)Nc2cccc(C)c2)cc(Br)c1O,0,-1,3,-4
CCOC(=O)c1ccc(NC(=O)c2ccc3c(c2)OCCO3)cc1,0,0,35*,6

# Screening results: PubChem BioAssay, The Scripps Research Institute Molecular Screening Center
